Measurements reported in article PMC7862700, “An all-to-all approach to the identification of sequence-specific readers for epigenetic DNA modifications on cytosine”.

What was measured:
Experiment in all cases: DAPPL (digital affinity profiling via proximity ligation, sequencing); 10 mM Tris-HCl pH 7.5, 50 mM NaCl, 1 mM DTT, 4% glycerol, room temperature, 30 min; GST-TFs on glutathione beads, 16-mer random dsDNA library, 0.1% formaldehyde crosslink after washing; high values mean tight binding
Settings in all cases: protein: recombinant; tags: N-terminal GST; dsDNA, one strand shown
FLI1 = target: T1, FLI1 (Homo sapiens, UniProt Q01543 1-452)
T1 sequence: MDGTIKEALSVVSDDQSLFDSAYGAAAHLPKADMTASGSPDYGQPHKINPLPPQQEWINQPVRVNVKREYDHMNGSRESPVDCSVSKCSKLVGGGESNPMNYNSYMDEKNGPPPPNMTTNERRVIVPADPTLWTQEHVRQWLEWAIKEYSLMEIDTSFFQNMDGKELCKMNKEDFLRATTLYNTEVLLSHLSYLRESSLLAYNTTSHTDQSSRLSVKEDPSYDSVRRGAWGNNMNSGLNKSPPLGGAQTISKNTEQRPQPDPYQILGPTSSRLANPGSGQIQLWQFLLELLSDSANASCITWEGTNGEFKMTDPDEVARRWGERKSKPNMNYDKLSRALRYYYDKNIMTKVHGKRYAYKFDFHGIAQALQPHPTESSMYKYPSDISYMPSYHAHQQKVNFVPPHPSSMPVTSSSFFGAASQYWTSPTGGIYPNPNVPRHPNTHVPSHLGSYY
Outline: (§1)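 Human transcription factors were made in yeast as GST fusions, captured on glutathione beads and barcoded with DNA. With a tag-only sample included, the pool was incubated with 200 nmole of a random double-stranded 16-mer DNA library in Tris/NaCl/DTT/glycerol buffer at room temperature for 30 min, then crosslinked with 0.1% formaldehyde after washing, ligated by proximity, amplified and sequenced. For binding signal, each hexamer's read frequency for a factor is divided by its frequency for the tag-only sample.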

ELK1 = target: T2, ELK1 (Homo sapiens, UniProt P19419 1-428)
T2 sequence: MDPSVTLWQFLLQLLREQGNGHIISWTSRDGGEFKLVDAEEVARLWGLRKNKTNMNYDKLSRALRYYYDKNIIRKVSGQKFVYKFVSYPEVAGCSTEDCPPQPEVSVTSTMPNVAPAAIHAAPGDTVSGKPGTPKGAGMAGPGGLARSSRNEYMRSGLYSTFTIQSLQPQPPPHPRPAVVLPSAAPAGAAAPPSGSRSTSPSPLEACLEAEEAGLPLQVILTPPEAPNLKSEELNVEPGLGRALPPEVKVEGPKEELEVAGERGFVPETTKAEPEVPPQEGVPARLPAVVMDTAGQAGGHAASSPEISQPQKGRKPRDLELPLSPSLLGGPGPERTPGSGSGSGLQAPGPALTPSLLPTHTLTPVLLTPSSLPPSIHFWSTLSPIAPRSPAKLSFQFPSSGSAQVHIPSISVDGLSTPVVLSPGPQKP
Outline: as §1

GABPA = target: T3, GABPA (Homo sapiens, UniProt Q06546 1-454)
T3 sequence: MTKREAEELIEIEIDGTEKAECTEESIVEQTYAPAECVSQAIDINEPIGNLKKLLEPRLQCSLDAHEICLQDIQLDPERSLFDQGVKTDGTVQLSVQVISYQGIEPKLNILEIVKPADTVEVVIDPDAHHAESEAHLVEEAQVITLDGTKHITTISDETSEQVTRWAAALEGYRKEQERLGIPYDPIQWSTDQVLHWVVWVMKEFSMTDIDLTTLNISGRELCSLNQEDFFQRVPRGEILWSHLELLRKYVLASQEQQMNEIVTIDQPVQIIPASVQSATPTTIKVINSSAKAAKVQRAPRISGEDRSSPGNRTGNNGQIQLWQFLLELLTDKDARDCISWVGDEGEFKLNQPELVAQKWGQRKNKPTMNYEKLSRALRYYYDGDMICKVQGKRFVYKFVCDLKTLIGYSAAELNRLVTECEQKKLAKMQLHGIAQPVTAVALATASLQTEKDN
Outline: as §1

ERG = target: T4, ERG (Homo sapiens, UniProt P11308 1-479)
T4 sequence: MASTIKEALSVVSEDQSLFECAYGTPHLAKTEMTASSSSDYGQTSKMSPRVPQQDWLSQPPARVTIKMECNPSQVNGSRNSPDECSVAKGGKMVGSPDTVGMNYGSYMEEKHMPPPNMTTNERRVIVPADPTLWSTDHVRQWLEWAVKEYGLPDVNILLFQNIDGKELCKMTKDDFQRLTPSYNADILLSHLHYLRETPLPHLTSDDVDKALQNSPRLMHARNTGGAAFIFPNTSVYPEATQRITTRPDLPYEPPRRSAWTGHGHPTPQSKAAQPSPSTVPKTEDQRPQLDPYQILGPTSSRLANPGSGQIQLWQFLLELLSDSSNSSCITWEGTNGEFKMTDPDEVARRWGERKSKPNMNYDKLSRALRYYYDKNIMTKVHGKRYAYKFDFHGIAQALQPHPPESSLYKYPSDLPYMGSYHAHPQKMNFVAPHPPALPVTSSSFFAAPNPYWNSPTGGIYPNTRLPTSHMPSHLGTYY
Outline: as §1

ELF1 = ELF1 (Homo sapiens, UniProt P32519 1-619)
Chain of ELF1 (P32519 whole entry): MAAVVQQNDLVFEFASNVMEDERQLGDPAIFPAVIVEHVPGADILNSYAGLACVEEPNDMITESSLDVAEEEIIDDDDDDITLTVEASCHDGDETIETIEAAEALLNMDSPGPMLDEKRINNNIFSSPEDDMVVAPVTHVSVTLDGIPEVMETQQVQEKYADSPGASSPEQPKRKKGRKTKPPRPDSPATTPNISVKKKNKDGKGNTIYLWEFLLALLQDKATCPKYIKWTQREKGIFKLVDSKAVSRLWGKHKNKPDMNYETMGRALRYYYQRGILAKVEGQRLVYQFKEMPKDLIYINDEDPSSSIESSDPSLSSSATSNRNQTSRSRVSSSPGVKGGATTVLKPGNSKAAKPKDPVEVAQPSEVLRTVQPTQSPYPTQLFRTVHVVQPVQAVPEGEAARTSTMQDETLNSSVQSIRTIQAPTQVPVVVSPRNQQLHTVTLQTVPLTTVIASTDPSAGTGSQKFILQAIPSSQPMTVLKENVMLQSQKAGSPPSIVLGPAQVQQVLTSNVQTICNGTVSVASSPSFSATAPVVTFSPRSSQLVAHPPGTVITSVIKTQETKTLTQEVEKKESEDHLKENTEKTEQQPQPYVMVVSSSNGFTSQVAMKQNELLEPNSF
Outline: as §1

EHF = target: T5, EHF (Homo sapiens, UniProt Q9NZC4 1-300)
T5 sequence: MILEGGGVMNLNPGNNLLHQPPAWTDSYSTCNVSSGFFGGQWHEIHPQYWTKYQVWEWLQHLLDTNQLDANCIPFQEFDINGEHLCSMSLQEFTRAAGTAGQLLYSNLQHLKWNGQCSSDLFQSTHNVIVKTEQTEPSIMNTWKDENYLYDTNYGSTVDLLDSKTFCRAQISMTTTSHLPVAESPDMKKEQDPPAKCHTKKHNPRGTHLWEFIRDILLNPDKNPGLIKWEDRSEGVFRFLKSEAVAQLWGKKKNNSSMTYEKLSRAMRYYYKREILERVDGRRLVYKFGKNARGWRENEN
Outline: as §1

SPIB = SPIB (Homo sapiens, UniProt Q01892 1-262)
Chain of SPIB (Q01892 whole entry): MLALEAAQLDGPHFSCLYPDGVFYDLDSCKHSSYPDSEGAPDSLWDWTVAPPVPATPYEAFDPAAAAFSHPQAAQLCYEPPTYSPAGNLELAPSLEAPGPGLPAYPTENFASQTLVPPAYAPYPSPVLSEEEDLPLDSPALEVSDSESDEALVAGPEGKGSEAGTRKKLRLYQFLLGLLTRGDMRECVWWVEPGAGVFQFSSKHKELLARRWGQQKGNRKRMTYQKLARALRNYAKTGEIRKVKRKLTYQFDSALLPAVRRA
Outline: as §1

ELK3 = target: T6, ELK3 (Homo sapiens, UniProt P41970 1-407)
T6 sequence: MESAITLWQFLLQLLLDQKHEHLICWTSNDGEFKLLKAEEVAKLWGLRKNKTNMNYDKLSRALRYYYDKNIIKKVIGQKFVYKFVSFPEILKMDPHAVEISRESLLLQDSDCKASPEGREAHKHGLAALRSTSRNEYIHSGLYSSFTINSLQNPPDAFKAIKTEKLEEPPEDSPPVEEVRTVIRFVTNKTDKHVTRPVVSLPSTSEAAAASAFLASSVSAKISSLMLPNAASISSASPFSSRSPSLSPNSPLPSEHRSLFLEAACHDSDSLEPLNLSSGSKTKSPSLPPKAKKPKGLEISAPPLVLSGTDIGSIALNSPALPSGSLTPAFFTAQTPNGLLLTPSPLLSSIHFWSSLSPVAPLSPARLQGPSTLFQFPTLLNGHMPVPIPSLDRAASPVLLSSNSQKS
Outline: as §1

SPI1 = SPI1 (Homo sapiens, UniProt P17947 1-270)
Outline: as §1

Row | Sequence | binding signal (FLI1) | binding signal (ELK1) | binding signal (GABPA) | binding signal (ERG) | binding signal (ELF1) | binding signal (EHF) | binding signal (SPIB) | binding signal (ELK3) | binding signal (SPI1)
1 | CGACGA | 1.19 fold enrichment (6-mer frequency, TF over GST control) | 1.03 fold enrichment (6-mer frequency, TF over GST control) | 1.11 fold enrichment (6-mer frequency, TF over GST control) | 1.18 fold enrichment (6-mer frequency, TF over GST control) | 1.09 fold enrichment (6-mer frequency, TF over GST control) | 1.14 fold enrichment (6-mer frequency, TF over GST control) | 1.2 fold enrichment (6-mer frequency, TF over GST control) | 1.2 fold enrichment (6-mer frequency, TF over GST control) | –
2 | CCTGGG | 1.16 fold enrichment (6-mer frequency, TF over GST control) | 1.18 fold enrichment (6-mer frequency, TF over GST control) | 1.15 fold enrichment (6-mer frequency, TF over GST control) | 1.16 fold enrichment (6-mer frequency, TF over GST control) | 1.18 fold enrichment (6-mer frequency, TF over GST control) | – | 1.08 fold enrichment (6-mer frequency, TF over GST control) | – | 1.11 fold enrichment (6-mer frequency, TF over GST control)
3 | GCACGA | 1.14 fold enrichment (6-mer frequency, TF over GST control) | 1.02 fold enrichment (6-mer frequency, TF over GST control) | 1.23 fold enrichment (6-mer frequency, TF over GST control) | 1.02 fold enrichment (6-mer frequency, TF over GST control) | 1.05 fold enrichment (6-mer frequency, TF over GST control) | 1.09 fold enrichment (6-mer frequency, TF over GST control) | 1.08 fold enrichment (6-mer frequency, TF over GST control) | 1 fold enrichment (6-mer frequency, TF over GST control) | –
4 | TCAAGG | 1.05 fold enrichment (6-mer frequency, TF over GST control) | 1.05 fold enrichment (6-mer frequency, TF over GST control) | 1.05 fold enrichment (6-mer frequency, TF over GST control) | 1.1 fold enrichment (6-mer frequency, TF over GST control) | 1.07 fold enrichment (6-mer frequency, TF over GST control) | 1.09 fold enrichment (6-mer frequency, TF over GST control) | 1.04 fold enrichment (6-mer frequency, TF over GST control) | 1.19 fold enrichment (6-mer frequency, TF over GST control) | –
5 | AATGGA | 1.01 fold enrichment (6-mer frequency, TF over GST control) | 1.01 fold enrichment (6-mer frequency, TF over GST control) | 1.01 fold enrichment (6-mer frequency, TF over GST control) | 1.06 fold enrichment (6-mer frequency, TF over GST control) | 1.03 fold enrichment (6-mer frequency, TF over GST control) | – | 1.06 fold enrichment (6-mer frequency, TF over GST control) | – | 1.06 fold enrichment (6-mer frequency, TF over GST control)
6 | AAAGCT | 1.06 fold enrichment (6-mer frequency, TF over GST control) | 1.09 fold enrichment (6-mer frequency, TF over GST control) | 1.08 fold enrichment (6-mer frequency, TF over GST control) | 1.08 fold enrichment (6-mer frequency, TF over GST control) | 1.09 fold enrichment (6-mer frequency, TF over GST control) | – | 1.06 fold enrichment (6-mer frequency, TF over GST control) | 1.01 fold enrichment (6-mer frequency, TF over GST control) | 1.01 fold enrichment (6-mer frequency, TF over GST control)
7 | CAACGA | 1.05 fold enrichment (6-mer frequency, TF over GST control) | 1.08 fold enrichment (6-mer frequency, TF over GST control) | 1.08 fold enrichment (6-mer frequency, TF over GST control) | 1.07 fold enrichment (6-mer frequency, TF over GST control) | 1.1 fold enrichment (6-mer frequency, TF over GST control) | 1.01 fold enrichment (6-mer frequency, TF over GST control) | 1.03 fold enrichment (6-mer frequency, TF over GST control) | 1.09 fold enrichment (6-mer frequency, TF over GST control) | –
8 | GTAATG | 1.07 fold enrichment (6-mer frequency, TF over GST control) | 1.07 fold enrichment (6-mer frequency, TF over GST control) | 1.16 fold enrichment (6-mer frequency, TF over GST control) | 1.05 fold enrichment (6-mer frequency, TF over GST control) | 1.11 fold enrichment (6-mer frequency, TF over GST control) | 1.12 fold enrichment (6-mer frequency, TF over GST control) | 1.06 fold enrichment (6-mer frequency, TF over GST control) | 1.03 fold enrichment (6-mer frequency, TF over GST control) | –
9 | TTAGTA | 1.23 fold enrichment (6-mer frequency, TF over GST control) | 1.13 fold enrichment (6-mer frequency, TF over GST control) | 1.21 fold enrichment (6-mer frequency, TF over GST control) | 1.21 fold enrichment (6-mer frequency, TF over GST control) | 1.12 fold enrichment (6-mer frequency, TF over GST control) | 1.08 fold enrichment (6-mer frequency, TF over GST control) | 1.06 fold enrichment (6-mer frequency, TF over GST control) | 1.08 fold enrichment (6-mer frequency, TF over GST control) | –
